The full data set covers some 8,800 targets. This sample favours those with a hit. About 0.5% of all pairs of compound and target were hits.
What follows are targets tested with CCn1c(C(=O)N(C2CC2)C2CC2)cc2c3c(ncn3C)c(Nc3cc(C)n(C)n3)nc21 (assay: log2 fold change, soluble protein after heating vs DMSO (PISA); higher = thermal stabilisation; K562 lysate, 10 uM; active = over 0.2 and 3.5 SD of the protein, either way, in both replicates (recomputed)).
Procedure, shortened: (§1)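 Log-two fold change in thermal stability relative to solvent controls is reported from duplicates. For each sample, crude K562 extract from dounce-homogenised pellets in PBS pH 7.4 with 1 mM MgCl2, at 1 mg/mL protein, was treated with 10 μM compound for 30 min. Aliquots heated for 3 min across 48°C-58°C were pooled, brought to 0.5% NP-40 at 4°C and cleared at 21,000xg for 90 min. The supernatant was quantified by TMTpro 16plex LC-MS/MS with channel sums equalised.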
Sequence of UniProt Q9UPW6 (Q9UPW6 whole entry, looked up): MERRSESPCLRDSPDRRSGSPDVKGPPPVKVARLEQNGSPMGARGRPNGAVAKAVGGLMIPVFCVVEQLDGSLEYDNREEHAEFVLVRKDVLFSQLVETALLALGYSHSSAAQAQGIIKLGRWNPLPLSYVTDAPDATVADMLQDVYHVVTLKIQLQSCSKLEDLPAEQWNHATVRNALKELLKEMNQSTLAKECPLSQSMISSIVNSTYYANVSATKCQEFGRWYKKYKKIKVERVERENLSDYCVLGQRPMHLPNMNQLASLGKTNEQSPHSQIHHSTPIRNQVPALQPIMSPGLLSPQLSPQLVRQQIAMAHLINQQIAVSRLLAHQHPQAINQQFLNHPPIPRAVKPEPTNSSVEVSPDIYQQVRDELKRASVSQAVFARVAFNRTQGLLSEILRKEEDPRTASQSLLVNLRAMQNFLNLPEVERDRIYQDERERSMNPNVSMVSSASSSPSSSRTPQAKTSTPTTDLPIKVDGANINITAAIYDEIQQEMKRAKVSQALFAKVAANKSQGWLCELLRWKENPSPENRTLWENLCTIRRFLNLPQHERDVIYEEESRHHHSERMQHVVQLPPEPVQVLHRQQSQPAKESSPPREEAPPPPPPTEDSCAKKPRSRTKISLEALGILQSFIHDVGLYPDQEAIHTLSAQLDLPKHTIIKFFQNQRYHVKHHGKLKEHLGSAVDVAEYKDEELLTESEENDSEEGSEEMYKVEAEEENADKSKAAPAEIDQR
Sequence of UniProt Q7L0Q8 (Q7L0Q8 whole entry, looked up): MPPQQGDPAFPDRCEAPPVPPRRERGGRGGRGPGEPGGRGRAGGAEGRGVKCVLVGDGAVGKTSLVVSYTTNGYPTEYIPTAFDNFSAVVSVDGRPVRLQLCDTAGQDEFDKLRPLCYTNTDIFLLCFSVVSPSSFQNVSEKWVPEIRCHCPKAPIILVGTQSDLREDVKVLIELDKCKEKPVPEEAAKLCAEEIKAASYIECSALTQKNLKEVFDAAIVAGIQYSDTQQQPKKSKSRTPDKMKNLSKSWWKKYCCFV
Sequence of UniProt P19793 (P19793 whole entry, looked up): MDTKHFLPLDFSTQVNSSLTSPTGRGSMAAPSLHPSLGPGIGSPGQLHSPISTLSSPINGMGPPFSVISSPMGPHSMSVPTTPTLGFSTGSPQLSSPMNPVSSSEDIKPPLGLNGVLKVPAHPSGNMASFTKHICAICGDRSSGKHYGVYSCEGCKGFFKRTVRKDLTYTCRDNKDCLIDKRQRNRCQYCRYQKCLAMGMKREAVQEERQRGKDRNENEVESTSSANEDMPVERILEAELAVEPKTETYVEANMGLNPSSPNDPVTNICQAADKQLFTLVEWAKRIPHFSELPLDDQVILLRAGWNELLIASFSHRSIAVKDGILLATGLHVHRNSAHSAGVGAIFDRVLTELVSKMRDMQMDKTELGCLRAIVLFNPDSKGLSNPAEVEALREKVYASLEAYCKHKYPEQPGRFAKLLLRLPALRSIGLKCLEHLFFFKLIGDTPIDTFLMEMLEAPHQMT
Sequence of UniProt Q6PCD5 (Q6PCD5 whole entry, looked up): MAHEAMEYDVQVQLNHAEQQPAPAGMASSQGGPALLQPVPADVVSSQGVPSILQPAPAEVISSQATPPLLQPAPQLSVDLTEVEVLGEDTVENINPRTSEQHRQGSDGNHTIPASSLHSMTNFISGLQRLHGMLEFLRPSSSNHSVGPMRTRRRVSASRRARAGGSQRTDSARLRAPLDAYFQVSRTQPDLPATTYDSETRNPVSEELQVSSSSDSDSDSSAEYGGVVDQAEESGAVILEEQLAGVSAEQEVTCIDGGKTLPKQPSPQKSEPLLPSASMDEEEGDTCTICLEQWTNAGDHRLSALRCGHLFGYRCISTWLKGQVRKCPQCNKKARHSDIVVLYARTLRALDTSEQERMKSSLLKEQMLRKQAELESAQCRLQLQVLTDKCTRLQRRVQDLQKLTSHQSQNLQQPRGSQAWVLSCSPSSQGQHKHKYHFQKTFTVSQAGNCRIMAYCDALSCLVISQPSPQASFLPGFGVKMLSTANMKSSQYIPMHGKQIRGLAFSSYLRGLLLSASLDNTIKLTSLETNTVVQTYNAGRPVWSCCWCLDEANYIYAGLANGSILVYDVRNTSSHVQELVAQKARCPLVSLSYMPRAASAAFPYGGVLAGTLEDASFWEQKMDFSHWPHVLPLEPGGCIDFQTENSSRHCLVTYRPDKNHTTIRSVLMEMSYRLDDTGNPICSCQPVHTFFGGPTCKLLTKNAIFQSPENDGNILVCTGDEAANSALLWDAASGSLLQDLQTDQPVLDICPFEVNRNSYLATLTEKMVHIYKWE
Sequence of UniProt O75582 (O75582 whole entry, looked up): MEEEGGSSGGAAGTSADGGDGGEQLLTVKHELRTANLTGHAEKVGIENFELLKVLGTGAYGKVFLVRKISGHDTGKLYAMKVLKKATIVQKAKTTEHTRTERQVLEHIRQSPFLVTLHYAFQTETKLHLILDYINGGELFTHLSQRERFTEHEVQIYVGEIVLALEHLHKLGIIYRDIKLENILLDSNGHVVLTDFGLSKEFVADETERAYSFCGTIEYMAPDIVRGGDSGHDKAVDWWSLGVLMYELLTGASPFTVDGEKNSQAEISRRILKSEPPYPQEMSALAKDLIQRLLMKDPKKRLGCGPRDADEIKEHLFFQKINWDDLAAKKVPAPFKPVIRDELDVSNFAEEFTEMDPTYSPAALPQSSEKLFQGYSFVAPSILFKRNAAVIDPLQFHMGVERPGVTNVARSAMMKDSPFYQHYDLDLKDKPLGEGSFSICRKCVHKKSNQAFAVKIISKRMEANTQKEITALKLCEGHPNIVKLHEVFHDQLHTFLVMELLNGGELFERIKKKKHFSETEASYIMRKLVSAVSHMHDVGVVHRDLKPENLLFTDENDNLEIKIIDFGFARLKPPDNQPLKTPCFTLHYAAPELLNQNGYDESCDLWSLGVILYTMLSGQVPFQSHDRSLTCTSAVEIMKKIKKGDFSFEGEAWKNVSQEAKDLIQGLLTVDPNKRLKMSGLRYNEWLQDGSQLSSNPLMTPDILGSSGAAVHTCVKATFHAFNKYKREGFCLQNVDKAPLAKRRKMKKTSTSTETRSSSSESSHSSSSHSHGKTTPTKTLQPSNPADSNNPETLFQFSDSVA
Sequence of UniProt Q9BWG6 (Q9BWG6 whole entry, looked up): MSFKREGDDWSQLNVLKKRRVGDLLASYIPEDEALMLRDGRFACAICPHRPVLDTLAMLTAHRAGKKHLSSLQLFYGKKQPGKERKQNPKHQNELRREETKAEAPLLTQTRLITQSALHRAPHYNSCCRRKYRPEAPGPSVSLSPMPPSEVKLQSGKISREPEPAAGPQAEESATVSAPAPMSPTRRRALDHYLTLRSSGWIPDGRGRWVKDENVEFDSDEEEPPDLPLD
Sequence of UniProt Q92698 (Q92698 whole entry, looked up): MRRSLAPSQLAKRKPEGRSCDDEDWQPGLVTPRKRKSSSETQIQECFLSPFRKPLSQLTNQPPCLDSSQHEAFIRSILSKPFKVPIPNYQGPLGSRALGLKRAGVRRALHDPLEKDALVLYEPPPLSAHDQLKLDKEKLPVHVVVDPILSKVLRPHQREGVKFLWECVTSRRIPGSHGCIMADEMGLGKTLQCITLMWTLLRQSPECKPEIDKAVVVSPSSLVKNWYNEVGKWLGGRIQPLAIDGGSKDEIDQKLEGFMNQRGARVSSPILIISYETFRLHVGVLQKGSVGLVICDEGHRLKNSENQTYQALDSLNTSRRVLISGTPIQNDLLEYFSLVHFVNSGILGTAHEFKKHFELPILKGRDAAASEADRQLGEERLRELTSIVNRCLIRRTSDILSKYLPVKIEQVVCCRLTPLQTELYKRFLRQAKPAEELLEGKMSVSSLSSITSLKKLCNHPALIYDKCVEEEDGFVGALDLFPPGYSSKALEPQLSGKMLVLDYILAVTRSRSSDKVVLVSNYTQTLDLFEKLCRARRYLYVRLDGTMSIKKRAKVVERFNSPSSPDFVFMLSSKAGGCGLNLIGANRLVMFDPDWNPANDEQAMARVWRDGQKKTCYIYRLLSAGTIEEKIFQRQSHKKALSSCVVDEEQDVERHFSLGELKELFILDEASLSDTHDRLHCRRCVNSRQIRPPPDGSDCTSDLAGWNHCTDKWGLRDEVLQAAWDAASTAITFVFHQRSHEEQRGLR
Sequence of UniProt Q99496 (Q99496 whole entry, looked up): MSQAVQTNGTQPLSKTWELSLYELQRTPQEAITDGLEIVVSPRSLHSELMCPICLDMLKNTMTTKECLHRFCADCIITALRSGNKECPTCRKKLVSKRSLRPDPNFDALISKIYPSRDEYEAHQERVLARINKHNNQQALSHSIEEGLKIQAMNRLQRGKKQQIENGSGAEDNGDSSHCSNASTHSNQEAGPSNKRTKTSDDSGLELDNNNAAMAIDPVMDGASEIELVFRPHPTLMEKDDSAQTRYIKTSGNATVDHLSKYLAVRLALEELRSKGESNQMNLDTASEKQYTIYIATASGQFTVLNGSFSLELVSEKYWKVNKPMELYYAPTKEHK
Sequence of UniProt Q96LT9 (Q96LT9 whole entry, looked up): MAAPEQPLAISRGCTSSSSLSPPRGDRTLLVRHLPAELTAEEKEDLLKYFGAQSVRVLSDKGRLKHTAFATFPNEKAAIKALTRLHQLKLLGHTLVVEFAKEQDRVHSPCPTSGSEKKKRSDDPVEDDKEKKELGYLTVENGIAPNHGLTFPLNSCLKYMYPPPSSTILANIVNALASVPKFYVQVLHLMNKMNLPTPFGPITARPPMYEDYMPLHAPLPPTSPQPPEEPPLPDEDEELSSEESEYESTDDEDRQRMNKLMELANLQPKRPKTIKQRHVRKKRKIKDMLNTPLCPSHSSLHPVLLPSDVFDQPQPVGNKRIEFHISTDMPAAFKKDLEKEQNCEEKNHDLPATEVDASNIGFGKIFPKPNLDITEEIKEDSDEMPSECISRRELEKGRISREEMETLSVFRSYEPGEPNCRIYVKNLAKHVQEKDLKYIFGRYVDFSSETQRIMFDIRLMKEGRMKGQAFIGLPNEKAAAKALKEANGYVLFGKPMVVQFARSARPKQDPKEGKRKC
Sequence of UniProt Q9Y6D0 (Q9Y6D0 whole entry, looked up): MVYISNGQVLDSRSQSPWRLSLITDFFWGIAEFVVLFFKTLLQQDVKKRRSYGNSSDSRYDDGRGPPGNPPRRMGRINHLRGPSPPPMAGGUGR
RUFY2 isoform 1 (UniProt Q8WXA3) was tested, and the log2 fold change was -0.026 (inactive).
RXRA (UniProt P19793) was tested, and the log2 fold change was -0.061 (inactive).
For SATB2 (UniProt Q9UPW6), the log2 fold change was 0.009 (inactive).
With RNF17 (UniProt Q9BXT8) the log2 fold change was -0.035 (inactive).
QSER1, A0A3B3IRW6 was tested, and the log2 fold change was 0.043 (inactive).
In the case of RPS6KA5 (UniProt O75582), the log2 fold change was 0.005 (inactive).
RHOU (UniProt Q7L0Q8) was tested, and the log2 fold change was -0.006 (inactive).
In the case of RNF2 (UniProt Q99496), the log2 fold change was 0.061 (inactive).
RAD17 (UniProt O75943) was tested, and the log2 fold change was 0.07 (inactive).
With RFWD3 (UniProt Q6PCD5) the log2 fold change was -0.062 (inactive).
S100A6 (UniProt P06703) was tested, and the log2 fold change was -0.094 (inactive).
RYR1 (UniProt P21817) was tested, and the log2 fold change was -0.053 (inactive).
In the case of SEC16A isoform 3 (UniProt O15027), the log2 fold change was 0.231 (inactive).
SCNM1 (UniProt Q9BWG6) was tested, and the log2 fold change was 0.099 (inactive).
In the case of SEC16A isoform 2 (UniProt O15027), the log2 fold change was -0.204 (inactive).
With ROBO2 isoform 3 (UniProt Q9HCK4) the log2 fold change was 0.523 (active).
RAD54L (UniProt Q92698) was tested, and the log2 fold change was 0.005 (inactive).
RMI2 (UniProt Q96E14) was tested, and the log2 fold change was -0.007 (inactive).
In the case of RNPC3 (UniProt Q96LT9), the log2 fold change was -0.119 (inactive).
With RECQL4 (UniProt O94761) the log2 fold change was 0.043 (inactive).
RDH11 (UniProt Q8TC12) was tested, and the log2 fold change was 0.069 (inactive).

What follows are targets tested with CCn1cc(-c2ccnc3[nH]c(-c4cccc(CN(C)C)c4)cc23)c(-c2ccc(NC(=O)N(C)C)cc2)n1 in the same assay as above.
Procedure, shortened: as §1
In the case of RUFY2 isoform 1 (UniProt Q8WXA3), the log2 fold change was -0.009 (inactive).
For RXRA (UniProt P19793), the log2 fold change was -0.359 (active).
SATB2 (UniProt Q9UPW6) was tested, and the log2 fold change was 0.074 (inactive).
With RALGAPB isoform 3 (UniProt Q86X10) the log2 fold change was -0.139 (inactive).
With SEMA4G isoform 2 (UniProt Q9NTN9) the log2 fold change was -0.072 (inactive).
With SERAC1 (UniProt Q96JX3) the log2 fold change was -0.061 (inactive).
RNF17 (UniProt Q9BXT8) was tested, and the log2 fold change was 0.113 (inactive).
For RPS6KA5 (UniProt O75582), the log2 fold change was -0.116 (inactive).
RHOU (UniProt Q7L0Q8) was tested, and the log2 fold change was 0.173 (inactive).
RNF2 (UniProt Q99496) was tested, and the log2 fold change was 0.557 (active).
With RAD17 (UniProt O75943) the log2 fold change was -0.214 (inactive).
With RFWD3 (UniProt Q6PCD5) the log2 fold change was -0.087 (inactive).
With S100A6 (UniProt P06703) the log2 fold change was 0.03 (inactive).
For RNF24 isoform 2 (UniProt Q9Y225), the log2 fold change was 0.033 (inactive).
SELENOK (UniProt Q9Y6D0) was tested, and the log2 fold change was -0.593 (inactive).
RNF170 (UniProt Q96K19) was tested, and the log2 fold change was -0.015 (inactive).
In the case of RYR1 (UniProt P21817), the log2 fold change was 0.045 (inactive).
SCNM1 (UniProt Q9BWG6) was tested, and the log2 fold change was -0.033 (inactive).
RAD54L (UniProt Q92698) was tested, and the log2 fold change was -2.19 (active).
For RNASEH1 (UniProt O60930), the log2 fold change was -0.023 (inactive).
For RNPC3 (UniProt Q96LT9), the log2 fold change was -0.009 (inactive).
For RECQL4 (UniProt O94761), the log2 fold change was -0.254 (inactive).
With RDH11 (UniProt Q8TC12) the log2 fold change was -0.213 (inactive).
For RBM45 (UniProt Q8IUH3), the log2 fold change was 0.128 (inactive).

Each target was assayed with CN1CCC(CNc2ccc3ncc(-c4cccc(OC(F)(F)F)c4)n3n2)CC1 in the same assay as above.
Procedure, shortened: as §1
For RUFY2 isoform 1 (UniProt Q8WXA3), the log2 fold change was -0.178 (inactive).
For RXRA (UniProt P19793), the log2 fold change was 0.13 (inactive).
For SATB2 (UniProt Q9UPW6), the log2 fold change was 0.016 (inactive).
RALGAPB isoform 3 (UniProt Q86X10) was tested, and the log2 fold change was 0.004 (inactive).
SEMA4G isoform 2 (UniProt Q9NTN9) was tested, and the log2 fold change was 0.04 (inactive).
SERAC1 (UniProt Q96JX3) was tested, and the log2 fold change was 0.051 (inactive).
For RNF17 (UniProt Q9BXT8), the log2 fold change was -0.421 (inactive).
For RPS6KA5 (UniProt O75582), the log2 fold change was 0.087 (inactive).
With RHOU (UniProt Q7L0Q8) the log2 fold change was 0.015 (inactive).
RNF2 (UniProt Q99496) was tested, and the log2 fold change was -0.399 (active).
RAD17 (UniProt O75943) was tested, and the log2 fold change was -0.027 (inactive).
With RFWD3 (UniProt Q6PCD5) the log2 fold change was -0.055 (inactive).
S100A6 (UniProt P06703) was tested, and the log2 fold change was -0.139 (inactive).
With RNF24 isoform 2 (UniProt Q9Y225) the log2 fold change was -0.084 (inactive).
SELENOK (UniProt Q9Y6D0) was tested, and the log2 fold change was 0.529 (active).
RNF170 (UniProt Q96K19) was tested, and the log2 fold change was 0.09 (inactive).
With RYR1 (UniProt P21817) the log2 fold change was 0.03 (inactive).
With SCNM1 (UniProt Q9BWG6) the log2 fold change was -0.005 (inactive).
For RAD54L (UniProt Q92698), the log2 fold change was 0.648 (inactive).
For RNASEH1 (UniProt O60930), the log2 fold change was -0.002 (inactive).
RNPC3 (UniProt Q96LT9) was tested, and the log2 fold change was -0.032 (inactive).
RECQL4 (UniProt O94761) was tested, and the log2 fold change was -0.026 (inactive).
RDH11 (UniProt Q8TC12) was tested, and the log2 fold change was 0.082 (inactive).
RBM45 (UniProt Q8IUH3) was tested, and the log2 fold change was -0.015 (inactive).
